The target in test [1] is Protein kinase C gamma type (Homo sapiens) (UniProt P05129). As to conditions: at 1 µM.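 Note: each value is an averaged percent inhibition of the enzyme.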
Test [2] has as its target T1, Protein kinase C iota type (Homo sapiens) (UniProt P41743).
T1 sequence (whole entry): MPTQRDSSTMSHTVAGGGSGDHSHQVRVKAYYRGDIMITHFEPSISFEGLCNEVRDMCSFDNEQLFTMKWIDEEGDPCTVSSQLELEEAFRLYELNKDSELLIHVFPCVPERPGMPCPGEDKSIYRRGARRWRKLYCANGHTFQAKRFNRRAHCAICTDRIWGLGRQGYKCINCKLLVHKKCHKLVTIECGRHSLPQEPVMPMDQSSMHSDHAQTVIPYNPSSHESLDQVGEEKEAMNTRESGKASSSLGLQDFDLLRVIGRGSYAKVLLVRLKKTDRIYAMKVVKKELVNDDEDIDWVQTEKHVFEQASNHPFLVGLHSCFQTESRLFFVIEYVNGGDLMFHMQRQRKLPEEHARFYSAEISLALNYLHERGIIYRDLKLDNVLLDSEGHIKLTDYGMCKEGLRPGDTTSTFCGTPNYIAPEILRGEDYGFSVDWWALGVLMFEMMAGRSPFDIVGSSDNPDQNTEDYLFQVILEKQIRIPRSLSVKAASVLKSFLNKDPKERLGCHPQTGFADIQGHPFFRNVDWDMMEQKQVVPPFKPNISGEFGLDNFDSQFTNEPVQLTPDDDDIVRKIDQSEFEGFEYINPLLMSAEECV
As to conditions: at 0.1 µM.

Test [3] deals with T1, Protein kinase C iota type (Homo sapiens). As to conditions: at 1 µM.
The target of test [4] is Protein kinase C theta type (Homo sapiens) (UniProt Q04759). As to conditions: at 0.1 µM.
For test [5] the target is unchanged. As to conditions: at 1 µM.
The target in test [6] is Protein kinase C beta type (Homo sapiens) (UniProt P05771). As to conditions: at 0.1 µM.
For test [7] the target is unchanged. As to conditions: at 1 µM.
Test [8] concerns the target T2, Serine/threonine-protein kinase D1 (Homo sapiens) (UniProt Q15139).
T2 sequence (whole entry): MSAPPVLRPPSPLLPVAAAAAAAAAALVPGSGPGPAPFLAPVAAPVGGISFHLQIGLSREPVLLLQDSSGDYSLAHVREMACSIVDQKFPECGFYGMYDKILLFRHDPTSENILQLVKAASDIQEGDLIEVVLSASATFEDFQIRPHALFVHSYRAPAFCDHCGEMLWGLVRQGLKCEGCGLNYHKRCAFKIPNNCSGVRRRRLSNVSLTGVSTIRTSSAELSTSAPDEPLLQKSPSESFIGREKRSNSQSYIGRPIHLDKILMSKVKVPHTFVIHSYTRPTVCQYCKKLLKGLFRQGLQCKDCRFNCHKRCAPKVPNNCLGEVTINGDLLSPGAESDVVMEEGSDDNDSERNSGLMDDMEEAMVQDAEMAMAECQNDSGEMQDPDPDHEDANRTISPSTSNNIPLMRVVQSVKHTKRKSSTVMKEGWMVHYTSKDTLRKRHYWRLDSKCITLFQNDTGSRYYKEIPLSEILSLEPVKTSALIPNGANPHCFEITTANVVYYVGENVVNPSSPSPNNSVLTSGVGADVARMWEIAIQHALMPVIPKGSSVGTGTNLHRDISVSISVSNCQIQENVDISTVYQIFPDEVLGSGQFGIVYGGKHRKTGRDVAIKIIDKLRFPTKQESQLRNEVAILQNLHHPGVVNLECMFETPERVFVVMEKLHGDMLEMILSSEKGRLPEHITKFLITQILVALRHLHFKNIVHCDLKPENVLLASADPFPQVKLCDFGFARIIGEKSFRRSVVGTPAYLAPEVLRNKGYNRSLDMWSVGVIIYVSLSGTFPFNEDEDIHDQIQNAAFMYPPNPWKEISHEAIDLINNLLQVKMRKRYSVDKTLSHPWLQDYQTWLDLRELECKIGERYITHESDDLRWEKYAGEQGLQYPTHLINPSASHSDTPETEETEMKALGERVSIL
As to conditions: at 0.1 µM.

The target in test [9] is T2, Serine/threonine-protein kinase D1 (Homo sapiens). As to conditions: at 1 µM.
The target of test [10] is T3, Serine/threonine-protein kinase D2 (Homo sapiens) (UniProt Q9BZL6).
T3 sequence (whole entry): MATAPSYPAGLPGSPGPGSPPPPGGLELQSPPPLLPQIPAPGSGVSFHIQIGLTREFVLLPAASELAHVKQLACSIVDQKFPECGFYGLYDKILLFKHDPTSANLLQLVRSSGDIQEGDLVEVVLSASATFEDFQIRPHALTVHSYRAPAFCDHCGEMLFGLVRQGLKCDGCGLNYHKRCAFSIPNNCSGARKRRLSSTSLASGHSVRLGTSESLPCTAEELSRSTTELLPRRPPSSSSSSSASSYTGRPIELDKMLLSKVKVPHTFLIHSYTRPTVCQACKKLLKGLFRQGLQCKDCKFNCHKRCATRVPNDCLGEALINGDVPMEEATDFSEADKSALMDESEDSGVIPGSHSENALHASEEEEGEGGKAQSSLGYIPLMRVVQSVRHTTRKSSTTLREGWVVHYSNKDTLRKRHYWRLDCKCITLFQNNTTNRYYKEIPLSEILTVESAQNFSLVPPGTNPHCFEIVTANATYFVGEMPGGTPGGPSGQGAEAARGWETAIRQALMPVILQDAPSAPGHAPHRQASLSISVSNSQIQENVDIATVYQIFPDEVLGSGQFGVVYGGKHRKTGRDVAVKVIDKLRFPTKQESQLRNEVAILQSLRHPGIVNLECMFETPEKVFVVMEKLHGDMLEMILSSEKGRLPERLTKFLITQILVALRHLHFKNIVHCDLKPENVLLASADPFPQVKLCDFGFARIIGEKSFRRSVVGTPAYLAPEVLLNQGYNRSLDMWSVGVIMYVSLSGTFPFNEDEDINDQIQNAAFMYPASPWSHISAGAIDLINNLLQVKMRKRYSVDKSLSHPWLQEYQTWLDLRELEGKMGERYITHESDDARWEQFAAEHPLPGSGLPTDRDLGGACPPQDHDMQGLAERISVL
As to conditions: at 0.1 µM.

For test [11], the target named is T3, Serine/threonine-protein kinase D2 (Homo sapiens). As to conditions: at 1 µM.
Test [12] concerns the target T4, Serine/threonine-protein kinase D3 (Homo sapiens) (UniProt O94806).
T4 sequence (whole entry): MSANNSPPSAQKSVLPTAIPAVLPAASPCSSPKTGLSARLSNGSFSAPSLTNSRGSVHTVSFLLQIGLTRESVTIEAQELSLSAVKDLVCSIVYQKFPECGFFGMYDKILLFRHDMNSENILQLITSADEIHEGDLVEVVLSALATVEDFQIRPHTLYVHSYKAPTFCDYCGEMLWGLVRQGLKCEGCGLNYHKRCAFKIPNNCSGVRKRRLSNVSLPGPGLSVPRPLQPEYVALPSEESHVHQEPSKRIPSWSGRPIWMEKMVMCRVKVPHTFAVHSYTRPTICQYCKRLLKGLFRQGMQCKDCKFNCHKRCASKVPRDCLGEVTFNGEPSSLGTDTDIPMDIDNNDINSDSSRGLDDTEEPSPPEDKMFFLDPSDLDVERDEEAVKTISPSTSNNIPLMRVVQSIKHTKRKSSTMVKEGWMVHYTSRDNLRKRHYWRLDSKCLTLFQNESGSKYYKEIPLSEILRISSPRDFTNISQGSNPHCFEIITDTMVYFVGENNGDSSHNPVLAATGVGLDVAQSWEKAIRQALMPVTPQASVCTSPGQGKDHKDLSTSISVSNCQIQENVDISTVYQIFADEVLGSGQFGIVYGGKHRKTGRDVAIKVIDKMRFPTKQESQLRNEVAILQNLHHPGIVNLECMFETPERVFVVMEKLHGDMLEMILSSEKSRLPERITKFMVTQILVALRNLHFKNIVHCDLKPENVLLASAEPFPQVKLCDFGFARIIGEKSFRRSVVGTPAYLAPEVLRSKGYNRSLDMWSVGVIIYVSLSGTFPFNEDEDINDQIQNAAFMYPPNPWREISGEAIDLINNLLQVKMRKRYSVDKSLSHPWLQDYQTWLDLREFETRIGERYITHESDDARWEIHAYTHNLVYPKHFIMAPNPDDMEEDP
As to conditions: at 0.1 µM.

For test [13], the target named is T4, Serine/threonine-protein kinase D3 (Homo sapiens). As to conditions: at 1 µM.
The target of test [14] is T5, cGMP-dependent protein kinase 1 (Homo sapiens) (UniProt Q13976).
T5 sequence (whole entry): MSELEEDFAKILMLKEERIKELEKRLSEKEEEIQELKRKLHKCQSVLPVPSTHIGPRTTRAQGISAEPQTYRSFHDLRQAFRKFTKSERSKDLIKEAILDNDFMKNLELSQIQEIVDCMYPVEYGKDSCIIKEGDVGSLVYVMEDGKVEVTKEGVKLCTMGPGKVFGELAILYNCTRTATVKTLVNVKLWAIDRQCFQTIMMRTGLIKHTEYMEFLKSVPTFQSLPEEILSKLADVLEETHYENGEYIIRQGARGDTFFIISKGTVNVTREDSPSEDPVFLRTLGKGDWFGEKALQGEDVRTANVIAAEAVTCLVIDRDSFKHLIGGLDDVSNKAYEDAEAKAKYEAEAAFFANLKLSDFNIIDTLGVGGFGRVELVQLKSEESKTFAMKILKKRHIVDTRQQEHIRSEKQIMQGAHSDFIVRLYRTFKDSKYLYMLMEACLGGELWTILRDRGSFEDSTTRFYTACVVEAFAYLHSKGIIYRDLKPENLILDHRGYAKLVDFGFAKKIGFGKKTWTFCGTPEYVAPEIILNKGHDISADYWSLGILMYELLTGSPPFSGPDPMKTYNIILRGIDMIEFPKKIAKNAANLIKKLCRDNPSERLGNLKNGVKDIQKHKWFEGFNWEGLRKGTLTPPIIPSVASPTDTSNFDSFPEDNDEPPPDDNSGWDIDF
As to conditions: at 0.1 µM.

Test [15] addresses T5, cGMP-dependent protein kinase 1 (Homo sapiens). As to conditions: at 1 µM.
For test [16], the target named is T6, cGMP-dependent protein kinase 2 (Homo sapiens) (UniProt Q13237).
T6 sequence (whole entry): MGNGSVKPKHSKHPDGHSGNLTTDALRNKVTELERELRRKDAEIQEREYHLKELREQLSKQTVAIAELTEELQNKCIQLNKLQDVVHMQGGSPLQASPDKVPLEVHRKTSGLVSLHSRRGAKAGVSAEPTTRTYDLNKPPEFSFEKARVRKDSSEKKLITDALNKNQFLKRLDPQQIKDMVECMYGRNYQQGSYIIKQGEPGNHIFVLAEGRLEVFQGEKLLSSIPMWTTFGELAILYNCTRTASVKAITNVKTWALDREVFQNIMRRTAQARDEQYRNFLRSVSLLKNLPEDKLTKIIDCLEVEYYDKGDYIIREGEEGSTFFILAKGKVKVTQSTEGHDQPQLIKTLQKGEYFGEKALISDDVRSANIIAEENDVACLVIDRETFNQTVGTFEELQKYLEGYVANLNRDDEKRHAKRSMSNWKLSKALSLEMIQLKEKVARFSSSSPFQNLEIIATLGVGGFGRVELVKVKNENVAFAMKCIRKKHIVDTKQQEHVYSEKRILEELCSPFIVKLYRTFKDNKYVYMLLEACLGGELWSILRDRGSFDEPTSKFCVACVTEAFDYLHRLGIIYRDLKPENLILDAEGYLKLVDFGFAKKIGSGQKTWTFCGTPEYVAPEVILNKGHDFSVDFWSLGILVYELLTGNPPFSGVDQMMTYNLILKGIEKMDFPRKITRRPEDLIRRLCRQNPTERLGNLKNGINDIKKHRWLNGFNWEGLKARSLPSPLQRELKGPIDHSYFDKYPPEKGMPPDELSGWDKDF
As to conditions: at 0.1 µM.

For test [17], the target named is T6, cGMP-dependent protein kinase 2 (Homo sapiens). As to conditions: at 1 µM.
Test [18] concerns the target T7, cAMP-dependent protein kinase catalytic subunit PRKX (Homo sapiens) (UniProt P51817).
T7 sequence (whole entry): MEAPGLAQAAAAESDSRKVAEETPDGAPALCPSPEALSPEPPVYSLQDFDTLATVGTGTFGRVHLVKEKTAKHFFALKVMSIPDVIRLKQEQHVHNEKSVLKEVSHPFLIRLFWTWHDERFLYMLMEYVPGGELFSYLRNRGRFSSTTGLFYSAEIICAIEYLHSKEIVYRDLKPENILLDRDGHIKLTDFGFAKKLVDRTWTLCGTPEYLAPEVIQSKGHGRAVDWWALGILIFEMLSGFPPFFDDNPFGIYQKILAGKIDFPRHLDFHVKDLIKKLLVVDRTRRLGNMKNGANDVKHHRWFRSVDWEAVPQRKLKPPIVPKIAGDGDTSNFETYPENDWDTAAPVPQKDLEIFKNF
As to conditions: at 0.1 µM.

The target in test [19] is T7, cAMP-dependent protein kinase catalytic subunit PRKX (Homo sapiens). As to conditions: at 1 µM.
Test [20] has as its target Rho-associated protein kinase 1 (Homo sapiens) (UniProt Q13464). As to conditions: at 0.1 µM.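 Note: values are mean percent inhibition of ROCK1.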

Sequence of Protein kinase C beta type (Homo sapiens) (P05771 2-671 limits assumed): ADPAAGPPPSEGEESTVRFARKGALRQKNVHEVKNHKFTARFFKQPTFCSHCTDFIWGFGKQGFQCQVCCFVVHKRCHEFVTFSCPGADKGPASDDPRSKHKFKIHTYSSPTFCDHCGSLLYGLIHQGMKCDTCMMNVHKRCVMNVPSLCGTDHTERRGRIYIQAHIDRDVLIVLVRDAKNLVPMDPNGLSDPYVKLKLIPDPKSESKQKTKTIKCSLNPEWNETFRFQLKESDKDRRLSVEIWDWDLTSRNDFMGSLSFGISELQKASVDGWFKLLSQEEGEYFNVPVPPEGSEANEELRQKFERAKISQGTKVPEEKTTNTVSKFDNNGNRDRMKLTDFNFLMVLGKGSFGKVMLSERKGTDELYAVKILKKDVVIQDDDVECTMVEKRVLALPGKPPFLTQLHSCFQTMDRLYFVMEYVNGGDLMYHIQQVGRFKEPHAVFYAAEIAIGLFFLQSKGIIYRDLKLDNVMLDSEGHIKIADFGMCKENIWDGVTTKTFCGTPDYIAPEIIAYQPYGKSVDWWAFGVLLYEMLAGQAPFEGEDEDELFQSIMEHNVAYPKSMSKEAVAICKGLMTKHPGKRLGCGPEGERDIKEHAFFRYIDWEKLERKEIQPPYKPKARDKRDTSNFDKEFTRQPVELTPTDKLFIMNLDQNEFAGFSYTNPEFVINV
Sequence of Protein kinase C theta type (Homo sapiens) (Q04759 whole entry, looked up): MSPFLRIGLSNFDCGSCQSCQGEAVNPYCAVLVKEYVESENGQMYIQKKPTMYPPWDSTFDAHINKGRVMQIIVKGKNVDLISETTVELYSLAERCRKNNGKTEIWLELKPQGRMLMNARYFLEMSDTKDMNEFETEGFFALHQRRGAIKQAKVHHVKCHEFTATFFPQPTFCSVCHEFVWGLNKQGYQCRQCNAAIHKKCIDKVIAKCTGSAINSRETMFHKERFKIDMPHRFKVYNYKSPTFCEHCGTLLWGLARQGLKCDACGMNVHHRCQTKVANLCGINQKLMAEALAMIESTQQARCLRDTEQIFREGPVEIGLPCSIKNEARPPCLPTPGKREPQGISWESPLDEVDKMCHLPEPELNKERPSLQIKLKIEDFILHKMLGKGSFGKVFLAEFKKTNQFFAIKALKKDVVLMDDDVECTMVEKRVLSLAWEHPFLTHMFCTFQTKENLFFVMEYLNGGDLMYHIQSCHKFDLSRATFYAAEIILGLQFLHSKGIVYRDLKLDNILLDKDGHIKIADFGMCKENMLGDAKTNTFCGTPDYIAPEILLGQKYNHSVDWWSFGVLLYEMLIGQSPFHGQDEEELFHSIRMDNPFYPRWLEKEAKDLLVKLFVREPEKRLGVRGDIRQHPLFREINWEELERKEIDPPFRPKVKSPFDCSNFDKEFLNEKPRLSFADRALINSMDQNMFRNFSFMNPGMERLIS
Sequence of Rho-associated protein kinase 1 (Homo sapiens) (Q13464 2-1354 limits assumed): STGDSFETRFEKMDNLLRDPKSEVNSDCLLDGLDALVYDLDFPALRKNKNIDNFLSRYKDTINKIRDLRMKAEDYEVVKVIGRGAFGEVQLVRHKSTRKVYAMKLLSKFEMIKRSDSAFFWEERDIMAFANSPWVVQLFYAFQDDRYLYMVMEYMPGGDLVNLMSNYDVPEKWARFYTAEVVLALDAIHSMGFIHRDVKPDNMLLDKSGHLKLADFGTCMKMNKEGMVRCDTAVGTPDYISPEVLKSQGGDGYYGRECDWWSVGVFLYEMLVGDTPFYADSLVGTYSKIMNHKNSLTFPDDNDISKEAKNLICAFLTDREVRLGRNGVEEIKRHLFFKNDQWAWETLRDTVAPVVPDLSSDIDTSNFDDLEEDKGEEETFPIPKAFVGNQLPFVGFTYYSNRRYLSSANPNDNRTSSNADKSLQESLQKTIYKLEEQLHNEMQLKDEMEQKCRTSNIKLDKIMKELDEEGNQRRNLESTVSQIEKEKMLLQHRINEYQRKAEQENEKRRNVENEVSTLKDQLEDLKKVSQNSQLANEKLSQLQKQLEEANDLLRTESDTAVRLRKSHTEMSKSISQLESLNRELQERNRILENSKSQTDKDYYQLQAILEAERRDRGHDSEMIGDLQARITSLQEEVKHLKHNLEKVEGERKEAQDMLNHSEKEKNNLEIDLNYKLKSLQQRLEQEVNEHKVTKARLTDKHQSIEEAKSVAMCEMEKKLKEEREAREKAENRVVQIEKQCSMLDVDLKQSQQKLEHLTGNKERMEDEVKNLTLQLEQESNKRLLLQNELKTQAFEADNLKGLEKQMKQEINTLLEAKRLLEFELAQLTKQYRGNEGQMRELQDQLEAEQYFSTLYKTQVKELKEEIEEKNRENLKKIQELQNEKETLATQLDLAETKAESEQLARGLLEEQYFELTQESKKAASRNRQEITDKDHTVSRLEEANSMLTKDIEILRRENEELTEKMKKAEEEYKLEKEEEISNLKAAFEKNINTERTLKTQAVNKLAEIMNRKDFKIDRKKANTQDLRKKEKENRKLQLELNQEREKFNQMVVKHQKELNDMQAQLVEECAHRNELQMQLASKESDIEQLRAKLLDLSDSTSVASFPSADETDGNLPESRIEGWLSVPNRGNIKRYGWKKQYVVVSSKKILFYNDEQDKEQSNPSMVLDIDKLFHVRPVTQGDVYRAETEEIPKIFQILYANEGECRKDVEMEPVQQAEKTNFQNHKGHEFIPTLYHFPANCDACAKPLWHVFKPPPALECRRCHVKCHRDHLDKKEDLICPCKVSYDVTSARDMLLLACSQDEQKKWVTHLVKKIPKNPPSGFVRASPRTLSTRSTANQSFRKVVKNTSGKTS

With `CN1CCC(n2cnc(-c3ccc(F)cc3)c2-c2ccnc(N)n2)CC1`, the inhibition in test [1] came out at 8.99%; in test [2], 0.59%; in [3] it was 0.68%; in test [4], 1.72%; in test [5], 3.61%; in test [6], 2.83%. Further, the inhibition in [7] was found to be 12.3%; in [8], 4.67%; in test [9] it was 26.3%; in test [10], 3.25%; in [11] it was 16.4%; in [12], 2.68%. The inhibition in test [13] stood at 17.3%; in test [14], 0.5%; in test [15], 9.09%; in test [16], 2.99%; in test [17], 30.7%; in test [18], 0.51%. The inhibition in test [19] is 1.95%; in test [20] it was -0.08%.

Values taken from ChEMBL document CHEMBL1961873, “Compounds: GSK PKIS; Assays: Nanosyn kinase panel” (2012).
